In article PMC7862700, “An all-to-all approach to the identification of sequence-specific readers for epigenetic DNA modifications on cytosine”:

Legend:
Assay in all cases: DAPPL (digital affinity profiling via proximity ligation, sequencing); 10 mM Tris-HCl pH 7.5, 50 mM NaCl, 1 mM DTT, 4% glycerol, room temperature, 30 min; GST-TFs on glutathione beads, 16-mer random dsDNA library, 0.1% formaldehyde crosslink after washing; high values mean tight binding
Settings in all cases: protein: recombinant; tags: N-terminal GST; dsDNA, one strand shown
[1] = target: T1, ERF (Homo sapiens, UniProt P50548 1-548)
T1 sequence: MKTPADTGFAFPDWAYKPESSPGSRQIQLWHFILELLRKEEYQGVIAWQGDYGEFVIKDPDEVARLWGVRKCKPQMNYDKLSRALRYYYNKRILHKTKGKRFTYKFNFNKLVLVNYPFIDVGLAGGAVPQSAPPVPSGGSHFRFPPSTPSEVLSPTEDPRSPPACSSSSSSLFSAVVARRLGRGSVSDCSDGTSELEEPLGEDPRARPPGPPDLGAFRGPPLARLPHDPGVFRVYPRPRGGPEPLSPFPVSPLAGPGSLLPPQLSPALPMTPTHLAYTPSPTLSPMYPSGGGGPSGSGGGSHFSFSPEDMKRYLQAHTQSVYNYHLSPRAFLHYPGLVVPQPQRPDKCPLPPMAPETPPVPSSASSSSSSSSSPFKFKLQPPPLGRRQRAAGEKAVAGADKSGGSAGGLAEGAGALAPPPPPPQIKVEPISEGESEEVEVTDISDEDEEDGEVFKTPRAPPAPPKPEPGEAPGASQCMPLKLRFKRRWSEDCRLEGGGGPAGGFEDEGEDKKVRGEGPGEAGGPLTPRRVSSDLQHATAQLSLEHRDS
How it was run: (§1)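 Pools of DNA-barcoded human transcription factors, expressed in yeast as GST fusions on glutathione beads and combined with a tag-only sample, were incubated with 200 nmole of a 16-mer random double-stranded DNA library. Incubation took 30 min at room temperature in Tris/NaCl/DTT/glycerol buffer and was followed by washing, 0.1% formaldehyde crosslinking, proximity ligation (BsaI/T4 ligase, 1 h, 37 °C), PCR amplification and sequencing on an Illumina NextSeq500. Binding signal is the ratio of a hexamer's read frequency for a factor to its frequency for the tag-only sample.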

[2] = target: T2, ETV3L (Homo sapiens, UniProt Q6ZN32 1-361)
T2 sequence: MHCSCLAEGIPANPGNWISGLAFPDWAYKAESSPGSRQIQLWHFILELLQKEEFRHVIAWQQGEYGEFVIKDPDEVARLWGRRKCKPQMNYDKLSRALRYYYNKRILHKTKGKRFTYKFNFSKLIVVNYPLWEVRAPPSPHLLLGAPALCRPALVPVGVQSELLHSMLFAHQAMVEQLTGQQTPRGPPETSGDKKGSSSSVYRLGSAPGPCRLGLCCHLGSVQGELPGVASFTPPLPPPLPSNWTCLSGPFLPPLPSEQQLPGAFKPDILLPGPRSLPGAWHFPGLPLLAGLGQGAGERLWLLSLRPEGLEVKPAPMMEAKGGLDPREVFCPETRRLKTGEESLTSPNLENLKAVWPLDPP
How it was run: as §1

[3] = target: T3, ETS2 (Homo sapiens, UniProt P15036 1-469)
T3 sequence: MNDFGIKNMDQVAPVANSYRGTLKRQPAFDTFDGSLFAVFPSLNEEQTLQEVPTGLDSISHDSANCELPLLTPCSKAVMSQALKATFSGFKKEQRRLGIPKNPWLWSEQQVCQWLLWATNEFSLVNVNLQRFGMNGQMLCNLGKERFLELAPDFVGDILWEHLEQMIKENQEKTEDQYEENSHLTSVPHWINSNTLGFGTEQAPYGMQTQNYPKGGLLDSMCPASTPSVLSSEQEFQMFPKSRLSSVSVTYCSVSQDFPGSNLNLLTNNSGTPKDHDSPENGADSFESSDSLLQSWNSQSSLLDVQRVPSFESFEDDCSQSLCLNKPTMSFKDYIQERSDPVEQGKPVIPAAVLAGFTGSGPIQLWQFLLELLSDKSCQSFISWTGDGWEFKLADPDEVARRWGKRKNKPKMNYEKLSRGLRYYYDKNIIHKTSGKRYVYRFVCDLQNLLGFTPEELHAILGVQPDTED
How it was run: as §1

[4] = target: T4, SPDEF (Homo sapiens, UniProt O95238 1-335)
T4 sequence: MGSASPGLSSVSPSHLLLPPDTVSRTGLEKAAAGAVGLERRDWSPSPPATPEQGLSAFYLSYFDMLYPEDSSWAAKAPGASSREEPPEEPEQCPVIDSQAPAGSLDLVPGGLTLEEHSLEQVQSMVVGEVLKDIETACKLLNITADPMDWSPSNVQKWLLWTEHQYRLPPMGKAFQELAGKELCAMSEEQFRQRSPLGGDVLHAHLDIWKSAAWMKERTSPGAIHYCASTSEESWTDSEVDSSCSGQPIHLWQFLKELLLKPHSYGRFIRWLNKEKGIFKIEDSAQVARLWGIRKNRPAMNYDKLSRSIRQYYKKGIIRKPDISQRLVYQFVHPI
How it was run: as §1

[5] = target: T5, ETV7 (Homo sapiens, UniProt Q9Y603 1-341)
T5 sequence: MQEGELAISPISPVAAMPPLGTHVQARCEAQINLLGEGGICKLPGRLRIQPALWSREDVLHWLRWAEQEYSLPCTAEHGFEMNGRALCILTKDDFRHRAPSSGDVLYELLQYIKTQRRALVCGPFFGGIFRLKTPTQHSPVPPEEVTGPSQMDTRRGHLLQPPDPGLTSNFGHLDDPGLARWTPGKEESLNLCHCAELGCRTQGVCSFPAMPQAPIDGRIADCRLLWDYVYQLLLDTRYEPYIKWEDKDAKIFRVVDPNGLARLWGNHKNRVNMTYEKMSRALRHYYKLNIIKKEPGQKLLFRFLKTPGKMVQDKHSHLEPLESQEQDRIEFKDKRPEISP
How it was run: as §1

[6] = target: T6, ELF5 (Homo sapiens, UniProt Q9UKW6-2 1-255)
T6 sequence: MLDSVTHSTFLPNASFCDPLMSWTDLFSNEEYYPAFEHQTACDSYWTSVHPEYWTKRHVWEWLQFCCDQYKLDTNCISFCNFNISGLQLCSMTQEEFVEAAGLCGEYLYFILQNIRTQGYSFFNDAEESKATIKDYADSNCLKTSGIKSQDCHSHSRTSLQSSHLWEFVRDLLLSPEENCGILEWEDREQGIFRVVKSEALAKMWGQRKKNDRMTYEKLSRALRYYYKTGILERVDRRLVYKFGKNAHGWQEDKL
How it was run: as §1

[7] = target: T7, ETV3 (Homo sapiens, UniProt P41162-2 1-143)
T7 sequence: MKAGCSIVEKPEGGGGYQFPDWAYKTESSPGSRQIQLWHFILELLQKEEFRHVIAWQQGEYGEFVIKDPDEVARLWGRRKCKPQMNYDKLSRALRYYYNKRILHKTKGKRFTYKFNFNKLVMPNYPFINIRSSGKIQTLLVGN
How it was run: as §1

[8] = target: ETV6 (Homo sapiens, UniProt P41212 1-452)
How it was run: as §1

ETV6, sequence (P41212 whole entry): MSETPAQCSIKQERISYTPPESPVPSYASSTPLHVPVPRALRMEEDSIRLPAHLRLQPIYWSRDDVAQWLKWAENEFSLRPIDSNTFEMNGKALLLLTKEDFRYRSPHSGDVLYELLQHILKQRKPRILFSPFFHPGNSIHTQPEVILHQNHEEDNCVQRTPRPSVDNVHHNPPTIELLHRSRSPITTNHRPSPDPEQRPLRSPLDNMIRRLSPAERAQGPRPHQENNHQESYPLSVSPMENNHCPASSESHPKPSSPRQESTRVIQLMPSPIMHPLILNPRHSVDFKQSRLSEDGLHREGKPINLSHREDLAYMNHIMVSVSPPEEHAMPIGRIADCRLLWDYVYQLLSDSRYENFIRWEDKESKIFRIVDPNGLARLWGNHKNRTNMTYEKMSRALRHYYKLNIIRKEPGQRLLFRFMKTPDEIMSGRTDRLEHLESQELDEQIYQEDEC

Row | Sequence | binding signal [1] | binding signal [2] | binding signal [3] | binding signal [4] | binding signal [5] | binding signal [6] | binding signal [7] | binding signal [8]
1 | GCCTTG | 1.16 fold enrichment (6-mer frequency, TF over GST control) | 1.34 fold enrichment (6-mer frequency, TF over GST control) | 1.25 fold enrichment (6-mer frequency, TF over GST control) | 1.13 fold enrichment (6-mer frequency, TF over GST control) | 1.3 fold enrichment (6-mer frequency, TF over GST control) | 1.17 fold enrichment (6-mer frequency, TF over GST control) | 1.14 fold enrichment (6-mer frequency, TF over GST control) | 1.16 fold enrichment (6-mer frequency, TF over GST control)
2 | TCTACC | 1.73 fold enrichment (6-mer frequency, TF over GST control) | 1.78 fold enrichment (6-mer frequency, TF over GST control) | 1.6 fold enrichment (6-mer frequency, TF over GST control) | 1.6 fold enrichment (6-mer frequency, TF over GST control) | 1.44 fold enrichment (6-mer frequency, TF over GST control) | 1.61 fold enrichment (6-mer frequency, TF over GST control) | 1.52 fold enrichment (6-mer frequency, TF over GST control) | 1.54 fold enrichment (6-mer frequency, TF over GST control)
3 | AACCCT | 1.17 fold enrichment (6-mer frequency, TF over GST control) | 1.24 fold enrichment (6-mer frequency, TF over GST control) | 1.26 fold enrichment (6-mer frequency, TF over GST control) | 1.17 fold enrichment (6-mer frequency, TF over GST control) | 1.24 fold enrichment (6-mer frequency, TF over GST control) | 1.28 fold enrichment (6-mer frequency, TF over GST control) | 1.27 fold enrichment (6-mer frequency, TF over GST control) | 1.33 fold enrichment (6-mer frequency, TF over GST control)
4 | CCCTTA | 1.32 fold enrichment (6-mer frequency, TF over GST control) | 1.41 fold enrichment (6-mer frequency, TF over GST control) | 1.34 fold enrichment (6-mer frequency, TF over GST control) | 1.38 fold enrichment (6-mer frequency, TF over GST control) | 1.23 fold enrichment (6-mer frequency, TF over GST control) | 1.2 fold enrichment (6-mer frequency, TF over GST control) | 1.39 fold enrichment (6-mer frequency, TF over GST control) | 1.24 fold enrichment (6-mer frequency, TF over GST control)
5 | ACCTTT | 1.52 fold enrichment (6-mer frequency, TF over GST control) | 1.41 fold enrichment (6-mer frequency, TF over GST control) | 1.48 fold enrichment (6-mer frequency, TF over GST control) | 1.34 fold enrichment (6-mer frequency, TF over GST control) | 1.36 fold enrichment (6-mer frequency, TF over GST control) | 1.45 fold enrichment (6-mer frequency, TF over GST control) | 1.42 fold enrichment (6-mer frequency, TF over GST control) | 1.48 fold enrichment (6-mer frequency, TF over GST control)
6 | TGATCT | 1.35 fold enrichment (6-mer frequency, TF over GST control) | 1.1 fold enrichment (6-mer frequency, TF over GST control) | 1.31 fold enrichment (6-mer frequency, TF over GST control) | 1.23 fold enrichment (6-mer frequency, TF over GST control) | 1.11 fold enrichment (6-mer frequency, TF over GST control) | 1.22 fold enrichment (6-mer frequency, TF over GST control) | 1.25 fold enrichment (6-mer frequency, TF over GST control) | 1.06 fold enrichment (6-mer frequency, TF over GST control)
7 | TAATAG | 1.24 fold enrichment (6-mer frequency, TF over GST control) | 1.12 fold enrichment (6-mer frequency, TF over GST control) | 1.2 fold enrichment (6-mer frequency, TF over GST control) | 1.19 fold enrichment (6-mer frequency, TF over GST control) | 1.2 fold enrichment (6-mer frequency, TF over GST control) | 1.15 fold enrichment (6-mer frequency, TF over GST control) | 1.15 fold enrichment (6-mer frequency, TF over GST control) | 1.14 fold enrichment (6-mer frequency, TF over GST control)
